Bioassay records: PubChem BioAssay, several laboratories
A selection: hits, their analogues and other compounds. The true share with any hit is near 32%.
PostGolgi yeast – growth inhibition of a yeast mutant, post-Golgi transport screen | post-Golgi transport phenotypic cell assay | inhibition, % at 10 µM | hit rate 0.9% among 98,000 | AID 739;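 further: yeast cells grown in 1536-well plates; yeast grown about 18 h at 30C before absorbance read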
CYP2C19 inh – human CYP2C19 inhibition | P33261 | AID 778 | inhibition, % at 5 µM | hit rate 21% among 96,000 | CYP2C19 Supersomes, luciferin-H EGE luminescence, 30 min;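 active means CYP2C19 inhibition above a set limit at 5 µM in the primary screen, cut at about 50% in these data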
Target sequence (P33261 whole entry, looked up): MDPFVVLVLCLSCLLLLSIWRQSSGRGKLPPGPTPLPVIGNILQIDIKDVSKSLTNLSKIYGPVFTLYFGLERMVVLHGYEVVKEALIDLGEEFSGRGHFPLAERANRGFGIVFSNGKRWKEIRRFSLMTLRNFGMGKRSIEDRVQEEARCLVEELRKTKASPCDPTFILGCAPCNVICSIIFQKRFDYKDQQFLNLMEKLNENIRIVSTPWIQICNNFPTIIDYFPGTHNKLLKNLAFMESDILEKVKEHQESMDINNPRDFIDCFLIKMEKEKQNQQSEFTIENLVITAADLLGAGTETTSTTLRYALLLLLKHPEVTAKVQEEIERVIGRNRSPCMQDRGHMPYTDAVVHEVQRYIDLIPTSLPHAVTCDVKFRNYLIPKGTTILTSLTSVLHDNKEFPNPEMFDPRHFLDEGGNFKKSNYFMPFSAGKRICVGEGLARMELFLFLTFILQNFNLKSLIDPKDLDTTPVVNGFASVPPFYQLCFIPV
CYP2C9 act – increases human cytochrome P450 2C9 activity; hit rate 1.4% among 96,000; activation factor at 5 µM; recombinant CYP2C9, luciferin-H conversion, luminescence; stronger effect = higher value; factor 1 = untreated enzyme, 0 = blocked; P11712;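 active means activation factor of 2 or more for CYP2C9 at a 5 µM dose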
CYP2C9 inh – human CYP2C9 inhibition. P11712. CYP2C9 Supersomes, luciferin-H conversion, luminescence. inhibition, % at 5 µM. hit rate 20% among 96,000. AID 777;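 active means blocking of liver enzyme CYP2C9 beyond about 50% at 5 µM, limit read from the data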
PostGolgi ctrl – inhibits growth of the yeast control strain | efflux-deficient yeast background strain, growth absorbance A615, 16 h | inhibition, % at 10 µM | hit rate 5% among 98,000
CYP2C19 activ – increases human CYP2C19 enzyme activity | 96,000 tested, under 10 active | activation factor at 5 µM | P33261 | recombinant CYP2C19, luciferin-H EGE luminescence; stronger effect = higher value; 0 = fully inhibited enzyme, 1 = untreated enzyme;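 active means activation factor of at least 2 at 5 µM in the primary screen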
A number is an active result; 0 = inactive; - = no result given. Unless noted, no stated cut-off is given here; in the data, active means inhibition above about 30%; inactive means the rest.

SMILES | PostGolgi yeast | CYP2C19 inh | CYP2C9 act | CYP2C9 inh | PostGolgi ctrl | CYP2C19 activ
CCc1nc(C)cn1S(=O)(=O)c1cc(Br)c(C)cc1OC | 0 | 61 | 0 | 58 | 0 | 0
COc1ccc2oc(-c3ccccc3)c(C(N)=O)c2c1 | 0 | 0 | 0 | 0 | 0 | 0
COc1ccc(-c2ccc(-c3noc(C(C)C)n3)c(OC)n2)cc1 | 0 | 66 | 0 | 72 | 0 | 0
COCC(C)OC(=O)c1c(N)n(CC(C)C)c2nc3ccccc3nc12 (stereo not given) | 0 | 0 | 0 | 0 | 0 | 0
COc1cccc(N2C(=O)CC(c3c[nH]c4ccccc34)C2=O)c1 (stereo not given) | 0 | 89 | 0 | 0 | 0 | 0
Cc1cc(N2CCOCC2)c(F)cc1C(=O)c1ccccc1 | - | 59 | 0 | 0 | 0 | 0
CCOCCCN1CN(S(=O)(=O)c2ccc(Cl)cc2)c2nc3ccccc3nc21 | 0 | 54 | 0 | 81 | 0 | 0
CCOC(=O)C(C(=O)OCC)[C@@H]1CS(=O)(=O)C[C@H]1C(C(=O)OCC)C(=O)OCC | 0 | 0 | 0 | 0 | 0 | 0
CC1CC1C(=O)OCC(=O)NCc1ccc(Cl)cc1 (stereo not given) | 0 | 97.1 | 0 | 53.0 | 0 | 0
CCN(CC)CCOC(=O)C12CC3CC(CC(C3)C1)C2 | 0 | 0 | 0 | 0 | 0 | 0
O=C(CCSc1ccccc1)NC1CCCC1 | 0 | 83 | 0 | 0 | 0 | 0
Nc1cc(CN2C(=O)c3ccccc3C2=O)cc(Cl)c1O | 0 | 0 | 3.5 | 0 | 0 | 0
Cc1cc(C)n(S(=O)(=O)c2ccc3ccccc3c2)n1 | 0 | 61 | 2.3 | 0 | 0 | 0
c1ccc(-c2nnc(OCCN3CCOCC3)c3ccccc23)cc1 | 0 | 0 | 0 | 0 | 0 | 0
N#Cc1ccccc1Cn1c(=O)n(Cc2ccc(C(=O)NCc3ccco3)cc2)c(=O)c2sccc21 | 0 | 0 | 0 | 0 | - | 0
CCOC(=O)C1=NN(N=O)C2(CC(=O)N(c3cc(C)cc(C)c3)C2=O)C1 (stereo not given) | 0 | 0 | 0 | 0 | 0 | 0
O=C(CN1C(=O)COc2ccccc21)N(Cc1ccc2c(c1)OCO2)CC1CCCO1 (stereo not given) | 0 | 0 | 0 | 0 | 0 | 0
CCOC(=O)CSc1nc(C2CC2)nc2ccccc12 | 0 | 0 | 0 | 0 | 39 | 0
CCc1ccc(N2CC(C(=O)Nc3nccs3)CC2=O)cc1 (stereo not given) | 0 | 0 | 0 | 0 | 0 | 0
O=S(=O)(c1cccc2nsnc12)N1CCc2ccccc2C1 | 0 | - | - | - | 0 | -
CCOc1ccccc1N(CC(=O)O)S(=O)(=O)c1ccc(C)cc1 | 0 | 0 | 0 | 0 | 0 | 0
O=c1cc(N2CCOCC2)[nH]c(=O)n1-c1ccc(Br)cc1 | 0 | 0 | 0 | 0 | 0 | 0
CC(=O)NC12CC3CC(C1)CC(C(=O)Nc1nccs1)(C3)C2 | 0 | 85 | 0 | 56 | 0 | 0
CCOc1ccccc1NS(=O)(=O)N(C)C | 0 | 0 | 0 | 0 | 0 | 0
O=C(Nc1ccon1)c1cccc(S(=O)(=O)N2CCCCCC2)c1 | 0 | 93 | 0 | 65 | 0 | 0
SMILES | PostGolgi yeast | CYP2C19 inh | CYP2C9 act | CYP2C9 inh | PostGolgi ctrl | CYP2C19 activ
Cc1cccc(-n2nc3c(c2NC(=O)c2ccc(Br)o2)CSC3)c1 | 0 | 0 | 0 | 83.5 | 0 | 0
CC1CCN(S(=O)(=O)c2ccc(NC(=O)Cc3ccccc3)cc2)CC1 | 0 | 78 | 0 | 92 | 39 | 0
CC1(C)NC(=O)N(CCSc2ccc(Cl)cc2)C1=O | 0 | 93 | 0 | 50 | 0 | 0
Cc1ccc2nc(Cc3ccc(N)cc3)[nH]c2c1 | 0 | 82 | 0 | 0 | 0 | 0
COc1ccc(CCNC(=O)COC(=O)c2cnc(C)cn2)cc1 | 0 | 0 | 0 | 0 | 0 | 0
CC(C)(C)c1ccc(-c2cc(C(=O)NNC(=O)Nc3ccccc3)c3ccccc3n2)cc1 | 0 | 0 | 0 | 81.7 | 0 | 0
CC(C)OCCCN1CN(S(=O)(=O)c2cccc(Cl)c2)c2nc3ccccc3nc21 | 0 | 54 | 0 | 81 | 0 | 0
Cc1ccc(-n2c(C)cc(C(=O)CSc3nncs3)c2C)cc1 | 0 | 100 | 0 | 90 | 48 | 0
O=C(Cc1ccccc1)N/N=C/c1cccs1 | 0 | 0 | 0 | 0 | 0 | 0
CCCc1cc(=O)n2[nH]c(-c3ccc(OC)cc3)nc2n1 | 0 | 0 | 0 | 0 | 0 | 0
CCOC(=O)C1=C(C)OC(N)=C(C#N)C1c1ccoc1 (stereo not given) | 0 | 54 | 0 | 0 | 0 | 0
COc1ccc(S(=O)(=O)NC(C)C(=O)O)cc1 (stereo not given) | 0 | 0 | 0 | 0 | 0 | 0
COc1cccc(CN2C(=O)C3(C(C#N)=C(N)OC4=C3C(=O)CCC4)c3ccccc32)c1 (stereo not given) | 34.5 | 0 | 0 | 65.9 | 0 | 0
O=C(NCCOC(=O)c1ccc(C(=O)OCCNC(=O)c2ccccc2)o1)c1ccccc1 | 0 | 0 | 0 | 83 | 0 | 0
COc1ccc(C2(C)NC(=O)N(CC(=O)NCCC3=CCCCC3)C2=O)cc1OC (stereo not given) | 0 | 0 | 0 | 0 | 0 | 0
COC1Cc2ccccc2N(C(=O)N2CCN(CCO)CC2)c2ccccc21 (stereo not given) | 0 | 0 | 0 | 0 | 0 | 0
Cc1ccc(C)c2[nH]c(=O)c(CN(CCN3CCCC3)C(=O)Nc3cccc(Cl)c3)cc12 | 0 | 0 | 0 | 0 | 0 | 0
CC(COc1cccc2ccccc12)CN1CCN(C)CC1 (stereo not given) | 0 | 0 | 0 | 0 | 0 | 0
Cc1cc(C)nc(Nc2n[nH]c(-c3ccccc3Br)n2)n1 | 0 | 0 | 0 | 74 | 0 | 0
Cc1ccc(Cl)cc1Nc1nc(-c2sc(NC(=O)C(C)(C)C)nc2C)cs1 | 0 | 0 | 0 | 0 | 0 | 0
CCn1c(SCC(=O)Nc2nc3ccc(OC)cc3s2)nc2c1c(=O)n(C)c(=O)n2C | 0 | 0 | 0 | 62 | 0 | 0
CCOc1ccc(N(CC(=O)NC2CCCC2)C(=O)CSc2nnc(COc3ccccc3)o2)cc1 | 0 | 0 | 0 | 58 | 0 | 0
CC(=O)N1CCN(c2ccc(NCc3ccccc3)cc2)CC1 | 0 | 0 | 0 | 0 | 0 | 0
COc1ccc(-n2c(SCC(N)=O)nnc2-c2ccccc2F)cc1 | 0 | - | - | - | 0 | -
Cc1ccc(SCC(=O)Nc2cccc(C(=O)NC(C)(C)C)c2)cc1 | 0 | 0 | 0 | 58 | 0 | 0
Nc1nc2ccc([N+](=O)[O-])c(N)c2s1 | 0 | 0 | 0 | 0 | 0 | 0
Nc1cc(N)nc(SCCOc2ccccc2F)n1 | 0 | - | - | - | 0 | -
O=C(NC1CCS(=O)(=O)C1)c1cnccn1 (stereo not given) | 0 | 0 | 0 | 0 | 0 | 0
O=C(CCCC(=O)N(CC(=O)NC1CCCC1)Cc1ccc(F)cc1)Nc1ccccn1 | 0 | 0 | 0 | 52 | 0 | 0
COCCN1C(=O)C(CC(=O)Nc2ccccc2)SC1=Nc1ccc(OC)cc1 (stereo not given) | 0 | 55.6 | 0 | 81.2 | 0 | 0
